WRN helicase inh = inhibitors of human WRN helicase; Q14191; WRN helicase unwinding, fluorescent forked duplex, kinetic; Potency, µM (titrated, usually from 114 µM), hits mostly inhibitors; 360,000 tested, 0.46% active; note: nearly all actives have a fitted effect of over 55% in size
Target sequence (Q14191 whole entry, looked up): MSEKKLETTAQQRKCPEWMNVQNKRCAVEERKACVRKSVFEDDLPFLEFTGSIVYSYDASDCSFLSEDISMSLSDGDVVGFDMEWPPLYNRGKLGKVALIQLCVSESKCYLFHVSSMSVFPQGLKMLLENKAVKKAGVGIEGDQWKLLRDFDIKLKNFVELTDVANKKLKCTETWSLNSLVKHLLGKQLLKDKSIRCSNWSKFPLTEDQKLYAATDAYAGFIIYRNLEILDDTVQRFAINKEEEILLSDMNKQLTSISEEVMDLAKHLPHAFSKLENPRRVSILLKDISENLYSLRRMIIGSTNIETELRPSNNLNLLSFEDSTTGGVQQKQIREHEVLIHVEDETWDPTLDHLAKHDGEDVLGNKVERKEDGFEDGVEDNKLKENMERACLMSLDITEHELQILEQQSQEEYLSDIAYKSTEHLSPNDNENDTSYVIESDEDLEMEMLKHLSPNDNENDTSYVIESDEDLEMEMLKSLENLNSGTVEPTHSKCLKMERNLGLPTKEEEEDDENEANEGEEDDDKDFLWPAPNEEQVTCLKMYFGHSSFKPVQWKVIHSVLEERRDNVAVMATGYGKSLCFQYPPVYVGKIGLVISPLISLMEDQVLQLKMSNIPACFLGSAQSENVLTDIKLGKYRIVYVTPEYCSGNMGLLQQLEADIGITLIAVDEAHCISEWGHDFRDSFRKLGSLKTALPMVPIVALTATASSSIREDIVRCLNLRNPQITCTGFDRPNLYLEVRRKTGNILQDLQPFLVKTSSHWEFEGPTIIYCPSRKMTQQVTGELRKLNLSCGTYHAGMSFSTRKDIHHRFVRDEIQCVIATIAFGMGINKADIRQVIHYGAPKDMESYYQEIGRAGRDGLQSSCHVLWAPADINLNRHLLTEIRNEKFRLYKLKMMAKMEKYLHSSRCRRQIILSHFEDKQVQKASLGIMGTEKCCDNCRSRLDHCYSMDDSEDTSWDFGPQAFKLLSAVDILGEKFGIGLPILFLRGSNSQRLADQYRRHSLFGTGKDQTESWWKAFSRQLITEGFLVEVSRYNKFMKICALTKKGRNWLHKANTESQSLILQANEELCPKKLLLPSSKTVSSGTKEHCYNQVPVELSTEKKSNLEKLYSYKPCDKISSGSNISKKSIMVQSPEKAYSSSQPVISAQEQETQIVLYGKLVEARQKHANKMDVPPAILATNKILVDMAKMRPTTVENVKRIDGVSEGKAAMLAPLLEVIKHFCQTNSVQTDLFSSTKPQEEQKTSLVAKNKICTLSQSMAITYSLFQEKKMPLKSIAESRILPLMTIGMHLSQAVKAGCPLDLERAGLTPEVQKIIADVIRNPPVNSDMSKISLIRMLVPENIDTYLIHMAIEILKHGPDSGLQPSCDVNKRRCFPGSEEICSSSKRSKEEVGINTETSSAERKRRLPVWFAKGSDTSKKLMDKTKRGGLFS
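Kinetic red-fluorescence monitoring (525/598 nm) tracks WRN helicase activity after 100 nM fluorophore-quencher forked duplex and 2 mM ATP are added to 20 nM enzyme pretreated 15 min at room temperature with compound.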
Pol kappa inh = inhibitors of human DNA polymerase kappa | Q9UBT6 | purified Pol kappa, fluorescent DNA synthesis assay, 10 min | Potency, µM (series often up to 107 µM), actives largely listed as inhibitors | 400,000 tested, 0.53% active
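Pol kappa 10 nM + cpd, 15 min RT; start w/ substrate 50 nM final; fluorescence kinetic read, 0 and 10 min. Neg ctrl: buffer, no enzyme.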
Pol iota inh = inhibitors of human DNA polymerase iota; Q9UNA4; Pol iota fluorescent replication assay, 10 min; Potency, µM (top dose mostly 115 µM), most hits filed as inhibitors; 390,000 tested, 1% active
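Fluorescent replication assay read twice, at 0 min and 10 min after adding 50 nM (final) substrate. Enzyme (10 nM) and compounds were first incubated 15 min at room temperature; enzyme-free buffer wells were negative controls.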
PI5P4K alpha inh = blocks human PI5P4K alpha kinase activity | P48426 | PI5P4Kalpha enzyme, ADP-Glo luminescence, 60 min; hits give low values | max response, % | 330,000 tested, 1.2% active | AID 652105; active = max response of -50% or lower; inconclusive = between -30% and -50%; inactive = -30% or higher; note: value at the top dose of about 77 µM
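ADP-Glo luminescence end-point after a 60 min room-temperature kinase reaction. PI5P4Kalpha and substrate in HEPES pH 7.4 buffer with EGTA, 0.1% CHAPS and 5% DMSO; ATP at 5 microM final.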
Pol beta inh = blocks human DNA polymerase beta activity; P06746; Pol beta primer extension/strand displacement, fluorescence kinetic; Potency, µM (series often up to 114 µM), actives largely listed as inhibitors; 340,000 tested, 1.3% active
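10 nM enzyme + cpd, 15 min RT; start with substrate 50 nM final; read 0 min and after 10 min RT. Corrected, normalized data; 4-parameter Hill curve fit.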
POLH inh = inhibitors of human DNA polymerase eta; 390,000 tested, 1.2% active; recombinant Pol eta, fluorescent DNA replication assay; Potency, µM (series often up to 114 µM), hits mostly inhibitors; AID 588591; Q9Y253
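Fluorescent replication assay: 50 nM final substrate added after a 15 min room-temperature compound preincubation with 10 nM enzyme. Signal taken at 0 min and again at 10 min.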
A number is an active result; 0 = inactive; ? = inconclusive; - = no result given; ! = not active in a repeat; [ ] = remark or other dose. The list is not random: actives were taken first. Their share in the collection is about 2.8%. Unless noted, calls come from the whole dose curve; as a rule, active = well fitted curve in the direction sought with a large enough effect; inconclusive = small, poorly fitted or top-dose-only effect, or another doubt; inactive = no such curve, though single readings can be large; an effect the other way counts as inactive or inconclusive.

SMILES	WRN helicase inh	Pol kappa inh	Pol iota inh	PI5P4K alpha inh	Pol beta inh	POLH inh
COc1ccc(Cl)cc1NC(=O)CN(C)S(=O)(=O)c1ccc2c(c1)CCCN2C(C)=O	-	0	0	-	0	0
Cc1nc2ccc(C(=O)N/N=C/c3ccccc3O)cc2[nH]1	0	0	?	0	20µM	0
CCOc1ccc(CNS(=O)(=O)c2ccc3[nH]c(=O)ccc3c2)cc1	-	0	0	-	0	0
CCCCn1c(=O)c(CCC(=O)OCC(=O)Nc2ccc(F)c(Cl)c2)nc2ccccc21	0	0	0	0	0	0
COc1cc(NC(=O)CSc2nnc3c(n2)[nH]c2ccc(OC)cc23)cc(OC)c1	-	0	0	-	-	-
COc1ccc(NC(=O)c2ccc(NC(=O)CSc3nc(N)cc(=O)[nH]3)cc2)cc1	0	0	0	0	-	0
CCOc1cc(N2CCOCC2)c(OCC)cc1NC(C)C(=O)N1CCN(CC)CC1 (stereo unspecified)	?	?	13µM	?	?	0
COC(=O)/C=C/C(C)=C/C=C/C(C)=C/C=C/C=C(C)/C=C/C=C(C)/C=C/C(=O)O	-	31.6µM	-	-	-	-
COc1cccc(-n2c(=O)n(Cc3ccccc3)c(=O)c3[nH]cnc32)c1	?	0	0	0	0	0
O=C1C(c2[nH]c3ccc(S(=O)(=O)O)cc3c2O)=Nc2ccc(S(=O)(=O)O)cc21	-	?	25µM	-	-	-
COc1cccc(NC(=O)Cn2nnc(C(=O)NCc3ccc4c(c3)OCO4)c2N)c1	0[11.6 µM]	0	50.1µM	0	0	0
CC(C)(C)[C@H]1COC(=O)CCCC/C=C\C[C@H](CC(=O)N(CCO)Cc2ccccc2)C(=O)N1	0	0	0	0	-	0
O=C(O/N=C1/CCCc2occc21)c1ccc(F)cc1	0	0	0	-58	0	0
Cc1nnc(C)n1/N=C/c1cc(Br)cc(Br)c1O	?	0	0	-50.2	0	0
CC1CCC(NC(=O)c2ccc3c(c2)N(Cc2cccc(Cl)c2)C(=O)c2ccccc2S3(=O)=O)CC1 (stereo unspecified)	-	0	0	-	0	0
O=C(NCCc1nnc2ccc(N3CCCC3)nn12)c1ccccc1	0	0	0	0	-	0
COc1cc(NS(=O)(=O)c2cc(NC(C)=O)ccc2OC)c(OC)cc1NC(=O)c1ccccc1	0[11.6 µM]	0	?	?	-	45µM
O=C1C=C(O)c2c(O)cccc2C1=O	-	-	-	-	15.8µM	-
Cc1cc(N2C(=O)C(O)=C(C(=O)c3cc4ccccc4o3)C2c2ccc(Cl)cc2)no1 (stereo unspecified)	0	0	0	-72	0	0
CO[C@@]1(NC(=O)CSCC#N)C(=O)N2C(C(=O)O)=C(CSc3nnnn3C)CS[C@@H]21	-	0	?	0	0	2.2µM!
Cc1cc(Br)ccc1NC(=O)CNC(=O)Cc1ccc(S(=O)(=O)N2CCOCC2)s1	0	0	0	0	-	?
COc1ccc(OCC(=O)NNC(=S)NC(=O)c2ccc(Br)o2)cc1	0	0	0	0	0	0
Cc1cc(Oc2nc3ccccn3c(=O)c2/C=C(\C#N)c2nc3ccccc3s2)ccc1Cl	-	0	0	-	0	0
O=C(CN1C(=O)NC(Cc2c[nH]c3ccccc23)C1=O)Nc1ccc(F)cc1F (stereo unspecified)	0	0	0	0	-	0
CCCC[C@@H]1CCCO[C@@](C(=O)NCc2ccc(C)o2)(C(F)(F)F)C1	0	0	0	-54.0	-	0
SMILES	WRN helicase inh	Pol kappa inh	Pol iota inh	PI5P4K alpha inh	Pol beta inh	POLH inh
CCN(CC)c1nc(N)c2c(N)nc(OC)cc2c1C#N	0	0	8.9µM	0	-	0
NC(N)=N/N=C(\N=Nc1ccccc1)c1ccc(Cl)cc1	0	0	0	0	-	0
Cc1ccc2occ(C3N[C@H](C(=O)O)CS3)c(=O)c2c1 (stereo partly specified)	0	0	10µM	?	0	?
Cc1ccsc1C(=O)C1CCCN(Cc2cc(F)ccc2-n2cccn2)C1 (stereo unspecified)	0	0	0	0	0	0
Cc1cc(N=Nc2ccccc2C(=O)O)c(C)c(C)c1O	0	0	0	-51	0	0
COc1ccccc1CNC(=O)/C=C/c1ccc(Br)o1	0	0	?	0	8.9µM	0
C/C(=N\NC(=S)Nc1ccc(C(C)C)cc1)c1ccc2c(c1)OCO2	0	0	0	0	0	0
Cc1[nH][nH]c(=O)c1C(c1c(C)[nH][nH]c1=O)c1cn(Cc2cccc3ccccc23)c2ccccc12	0	0	0	?	0	?
O=C(CN1C(=O)NC2(CCCCC2)C1=O)Nc1nc2c(F)cc(F)cc2s1	0	0	0	-50.3	-	?
Cc1ccc(CNC(=O)c2nnn(CC(=O)Nc3cc(C)ccc3C)c2N)cc1	-	0	0	-	7.94µM	0
Cc1sc2ncnc(SCC(=O)N3CCCC(C(F)(F)F)C3)c2c1C (stereo unspecified)	0	0	0	0	0	0
Cc1oc2c(O)c(O)ccc2c(=O)c1-c1cnn(-c2ccccc2)c1	0	40µM	?	-	0	?
CCCCNC(=O)c1cc2cccc([N+](=O)[O-])c2[nH]1	0	0	0	0	0	0
Oc1ccc(N=C/C=C/c2ccc(Br)cc2)cc1-c1nc2ccccc2s1	-	-	-	-	13µM	-
Oc1c(Cl)cc(Cl)cc1/C=N/NC(=S)NC1CC2C=CC1C2 (stereo unspecified)	0	0	?	-61	0	0
CCc1nc2c(OCC3CCCCC3)cccn2c1N(C)C(=O)c1ccccc1F	0	-	-	0	-	-
Cc1ccccc1NC(=O)COC(=O)c1ccc(S(C)(=O)=O)c([N+](=O)[O-])c1	0[11.6 µM]	0	?	0	?	89.1µM
Oc1ccccc1Oc1ncc(Br)c(Cl)n1	0[11.6 µM]	0	50µM	0	22µM	0
O=C(O)CCCCCNc1nc2ncn(Cc3ccccc3)c2c(=O)[nH]1	0	0	0	-	0	0
CCOc1ccc(C(=O)Nc2cc(NC(=O)c3ccco3)ccc2OC)cc1Br	-	0	0	-	0	0
CCCOc1ccc(C2C(C(=O)c3cc4ccccc4o3)=C(O)C(=O)N2c2cc(C)on2)cc1 (stereo unspecified)	0	0	0	0	0	0
N=c1oc2cc(O)ccc2cc1C(=O)Nc1ccc(Cl)cc1	0	0	0	0	0	79µM
O=C(N/N=C/c1ccc([N+](=O)[O-])o1)C(=O)Nc1ccc(C(=O)O)cc1	0	0	?	0	?	?
CCCN(CC(=O)Nc1ccccc1OC)C(=O)CCNC(=O)c1ccccc1OC	?	0	0	0	-	0
O=[N+]([O-])c1cccc2c[nH]nc12	-	13µM	-	-	-	-
O=S(=O)(Nc1nc2n(n1)C(c1ccc(F)cc1)C=C(c1ccc(Cl)cc1)N2)c1ccccc1 (stereo unspecified)	-	0	0	-	0	89µM
CC(=O)C1=C(O)C(=O)N(Cc2ccco2)C1c1ccccc1 (stereo unspecified)	0	0	0	-	0	0

High-throughput results (PubChem BioAssay)
